# According to the supplement of paper PMC4894684:
# Values joined by “and” are separate entries in the source; they are usually repeats but may differ in a detail not shown here. Identical values can stand only once. Counter-ions that a name gives are not always drawn. ± gives the standard deviation of the averaged measurements.
# Tested on: Toxoplasma gondii RH (in HFF)
# Assay: parasite growth relative to the screen mean (all compounds = 100%); higher = less inhibition of parasite growth
# Conditions: 5 µM; 72 h; oxygen 21 %
# Method in brief: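 RH β-Gal–GFP Toxoplasma at MOI 1:5 was used to infect confluent human foreskin fibroblasts in 96-well plates within 2 h of pin-transferring compounds to 5 µM final. After 72 h at 21% O2, parasite number was determined by CPRG β-Gal assay against standard curves on the same plate. Growth is relative to the screen mean and averaged over two screens, with all compounds = 100%.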
row,SMILES,parasite growth
1,N[C@@H](Cn1ccc(=O)n(Cc2ccccc2C(=O)O)c1=O)C(=O)O,108% and 93.5%
2,CC(C)NCC(O)COc1ccccc1-n1cccc1 (stereo not drawn) [Isamoltane hemifumarate],97 ± 39%
3,Nc1c(S(=O)(=O)O)cc(Nc2cccc3ccccc23)c2c1C(=O)c1ccccc1C2=O,172 ± 11%
4,O=C(O)COc1cccc(-c2ocnc2-c2nc(-c3ccccc3)c(-c3ccccc3)o2)c1,62.8 ± 28%
5,c1cnc(N2CCN(Cc3ccc4c(c3)OCO4)CC2)nc1 [Piribedil],70.3 ± 8.6%
6,CCc1c2c(nc3ccc(O)cc13)-c1cc3c(c(=O)n1C2)COC(=O)[C@]3(O)CC,110.2 ± 0.25%
7,COc1ccc(-c2oc3cc(OC)ccc3c2C(=O)c2ccc(C#N)cc2)cc1,81.1 ± 22%
8,COc1ccc(CCN(C)CCCN2CCc3cc(OC)c(OC)cc3CC2=O)cc1OC [Zatebradine hydrochloride],103 ± 1.8%
9,O=C(O)c1ccc2cc(-c3ccc(O)c(C45CC6CC(CC(C6)C4)C5)c3)ccc2c1,181 ± 36%
10,CC(O)(C(=O)Nc1ccc(S(=O)(=O)c2ccccc2)cc1)C(F)(F)F (stereo not drawn),59.3 ± 19%
11,NC(=O)CCCCn1ccc(NC(N)=NCC(F)(F)F)n1,95.1 ± 10%
12,Cc1c(CC(C)(C)C(=O)O)n(Cc2ccc(Cl)cc2)c2ccc(F)cc12,129 ± 22%
13,O=C(c1ccc(F)cc1)C1CCN(CCn2c(=O)[nH]c3ccccc3c2=O)CC1 [Ketanserin tartrate],183 ± 33%
14,O=C(O)C(=O)O.[NH-][C@@H]1CCCC[C@H]1[NH-].[Pt+2] [Oxaliplatin],143 ± 2.5%
15,Cc1ccc(/C=N/NC(=O)c2ccccc2Oc2ccccc2)o1,72.7 ± 4.9%
16,Cc1ccc(S(=O)(=O)/C=C/C#N)cc1,135 ± 27%
17,Clc1ccc(-c2nc3sccn3c2/C=N/OCc2ccc(Cl)c(Cl)c2)cc1,110 ± 8.4%
18,CCc1cc(C(C)=O)c(O)cc1OCCCCCC(C)(C)c1nn[nH]n1,111 ± 4.1%
19,N=C(CC(O)COc1ccccc1-c1ccccc1)N1CCCCC1 (stereo not drawn),95.8 ± 34%

row,SMILES,parasite growth
1,O=C(O)Cc1cccc(OCCCN(Cc2cccc(C(F)(F)F)c2Cl)CC(c2ccccc2)c2ccccc2)c1 [GW 3965 hydrochloride],105 ± 15%
2,Cc1ccc(NC(=O)c2cccc(N(C)C)c2)cc1NC(=O)c1ccc(O)cc1,141 ± 7.3%
3,OCC(CO)N[C@H]1C[C@](O)(CO)[C@@H](O)[C@H](O)[C@H]1O [Voglibose],68.07 ± 0.24%
4,O=c1nc2ccccc2c2n1CC(CN1CCN(c3ccccc3)CC1)N2 (stereo not drawn),120 ± 2.4%
5,CC1=C(/C=C/C(=C/C=C/C(C)=C/C(=O)O)c2ccc(C)cc2)C(C)(C)CCC1,94.1 ± 23%
6,COc1cc2c(cc1O)CC[C@@H]1[C@@H]2CC[C@]2(C)[C@@H](O)CC[C@@H]12 [2-Methoxyestradiol],174 ± 46%
7,Cn1cc(C2=C(c3ccc(Cl)cc3Cl)C(=O)NC2=O)c2ccccc21,136 ± 4.2%
8,O=c1cc(N2CCOCC2)oc2c(-c3ccccc3)cccc12,129 ± 26%
9,CN(Cc1ccccc1)C(=O)[C@H](Cc1ccc2ccccc2c1)NC(=O)[C@@H]1CCCN1C(=O)Nc1ccccc1[N+](=O)[O-],110 ± 9.9%
10,CC1(C)O[C@@H]2[C@@H](CO[C@@]3(COS(N)(=O)=O)OC(C)(C)O[C@@H]23)O1 [Topiramate],112 ± 8.3%
11,CN1CC(=O)N=C1NC(=O)Nc1cccc(Cl)c1 [Fenobam],134 ± 5.3%
12,N[C@H](C(=O)O)[C@H](OCc1ccccc1)C(=O)O (racemic),80.3 ± 61%
13,O=C1c2ccccc2C(Cc2ccncc2)(Cc2ccncc2)c2ccccc21 [XE 991 dihydrochloride],34.3 ± 6.2%
14,NC(=O)c1cccc(N)c1 [3-Aminobenzamide],129 ± 30%
15,CN[C@H]1CC[C@@H](c2ccc(Cl)c(Cl)c2)c2ccccc21 [Sertraline hydrochloride],29.3 ± 4.4%
16,CC1c2ccccc2CN1CC1=NCCN1 (stereo not drawn),131 ± 4.2%
17,O=C(Nc1ccncc1)c1cc([N+](=O)[O-])ccc1Cl,< 0%
18,O=S1(=O)c2cccc3cccc(c23)N1CCCN1CCN(c2ccc(F)cc2)CC1 [Fananserin],130 ± 14%
19,O=C(NCCCN1CCCCCC1)C(c1ccccc1)C1CCCCC1 (stereo not drawn),83 ± 2.4%
